Most compounds without a hit are left out; they make up all but 21% or so of the library.
Pf growth 96h: Primary qHTS for delayed death inhibitors of the malarial parasite plastid, 96 hour incubation; hit rate 6.9% among 320,000; P. falciparum luciferase reporter growth, 96 h; Potency, µM (titrated, usually from 28.7 µM), for inactives: top-dose activity change, negative = inhibition, hits mostly inhibitors; also: potency is read from the fitted curve at half-maximal effect; % is scaled to controls: 0 for no effect and ±100 for the full control effect
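P. falciparum expressing integrated firefly luciferase, in erythrocytes at 2% hematocrit, 0.05% parasitemia, incubated with compounds 96 h at 37 C, 5% CO2. Growth inhibition read as loss of luminescence; two-generation exposure targets delayed-death apicoplast inhibitors.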
Shiga toxin inh: A qHTS for Small Molecule Inhibitors of Shiga Toxin. hit rate 9.2% among 290,000. AID 2315, 2010. Vero cells, Shiga toxin protein synthesis inhibition reporter. inhibition, % at 38.7 µM; in the data active = inhibition mostly above about 28%, no sharp cut-off; inactive = mostly below about 43%; also: 0% is about no effect
Giardia FBPA inh: qHTS Assay for Inhibitors of Fructose-1,6-bisphosphate Aldolase from Giardia Lamblia. A8B2U2. purified Giardia FBPA. Potency, µM (highest dose often 59.6 µM), for the others: at the top dose activity, negative = inhibition, usual class: inhibitors. hit rate 0.71% among 290,000. AID 2451, 2010; also: potency is read from the fitted curve at half-maximal effect; % is scaled to controls: 0 for no effect and ±100 for the full control effect; nearly all actives have a fitted effect of over 55% in size
Target sequence (A8B2U2 whole entry, looked up): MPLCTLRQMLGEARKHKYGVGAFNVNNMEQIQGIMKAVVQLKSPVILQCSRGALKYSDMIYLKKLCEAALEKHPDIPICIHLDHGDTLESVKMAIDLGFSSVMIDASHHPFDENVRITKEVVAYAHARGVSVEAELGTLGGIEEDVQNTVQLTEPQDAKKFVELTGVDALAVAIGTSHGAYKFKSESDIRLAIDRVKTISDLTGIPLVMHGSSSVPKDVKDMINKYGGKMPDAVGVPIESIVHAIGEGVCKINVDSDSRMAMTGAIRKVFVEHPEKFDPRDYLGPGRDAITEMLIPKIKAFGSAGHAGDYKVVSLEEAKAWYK
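40 nM FBPA preincubated 10 min at RT with compound (up to 57.5 uM final), then substrate plus GAPDH/TPI/NAD/arsenate coupling and diaphorase/resazurin added. Fluorescence read after 20 min at RT, 525/598 nm.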
Pf growth 48h: Primary qHTS for delayed death inhibitors of the malarial parasite plastid, 48 hour incubation; P. falciparum luciferase growth in erythrocytes, 48 h; hit rate 5.9% among 310,000; Potency, µM (series often up to 28.7 µM), inactives show at the highest dose activity change, negative = inhibition, most hits filed as inhibitors; AID 504832, 2011; also: potency is read from the fitted curve at half-maximal effect; % is scaled to controls: 0 for no effect and ±100 for the full control effect
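Luciferase-expressing parasites in RBCs, 2% Hct / 0.1% parasitemia final; RPMI 1640 + 0.5% Albumax; 37 C, 5% CO2, one generation; luminescence read-out, lower signal = inhibition.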
NS1 inh: qHTS Assay for Inhibitors of Influenza NS1 Protein Function; Potency, µM (series often up to 46.1 µM), inactives show top-dose activity, positive = more growth; hit rate 0.4% among 270,000; AID 2326, 2010; calls by dose curve; also: potency is read from the fitted curve at half-maximal effect; actives are rising curves; nearly all actives have a fitted effect of over 50% in size
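S. cerevisiae expressing influenza A NS1, grown in glucose, washed, then diluted 1:100 into pH 6.0 -URA galactose medium with 23 nl compound. Growth recovery read as OD600; NS1-free strain serves as control.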
CHX counter: Cycloheximide Counterscreen for Small Molecule Inhibitors of Shiga Toxin | AID 2314, 2010 | max response, % | cell reporter, cycloheximide protein synthesis inhibition counterscreen | hit rate 12% among 300,000; in the data active = max response mostly above about 13%, no sharp cut-off; inactive = mostly below about 14%; also: read at 38.3 µM for the half of the compounds with a filed dose; 0% is about no effect
Numbers without * were called inactive; ? = inconclusive; nt = not tested or not shown. Unless noted, calls follow the shape of the dose curve; as a rule, active = well fitted curve in the direction sought with a large enough effect; inconclusive = small, poorly fitted or top-dose-only effect, or another doubt; inactive = no such curve, though single readings can be large; an effect the other way counts as inactive or inconclusive.

SMILES	Pf growth 96h	Shiga toxin inh	Giardia FBPA inh	Pf growth 48h	NS1 inh	CHX counter
Cc1ccc(N2C(=O)c3ccccc3C2Nc2cccnc2)nc1 (configuration not stated)	-1%	46	-28%	23%	1%	36*
O=C(N/N=C/c1ccc[nH]1)c1ccc(COc2cccc3cccnc23)cc1	?	39	-7%	10µM*	4%	34*
CNc1nnc(Sc2ncccc2[N+](=O)[O-])s1	?	-2	1%	9.3µM*	1%	-3
O=C(COc1coc(CN2CCN(c3ccccc3)CC2)cc1=O)Nc1cccc(F)c1	?	nt	nt	5%	nt	nt
COc1cccc([C@@H]2CC=C(C(=O)O)[C@H](c3cccc(Cl)c3)N2S(=O)(=O)c2ccc(C)cc2)c1	12µM*	nt	nt	?	nt	nt
O=C(Nc1ccc(S(=O)(=O)N2CCCCC2)cc1)C1CCCCC1	?	21	10%	?	-19%	-3
N/C(=N\OC(=O)N1CCOCC1)c1ccc(Br)cc1	43%	62	2%	?	5%	53*
CC(C)CN1CCCC2(CCN(C(=O)c3cc(C(F)(F)F)cc(C(F)(F)F)c3)CC2)C1	nt	nt	3%	nt	nt	nt
CCCC#Cc1ccc2c(c1)COc1c3ccccc3nn1-2	145%	nt	nt	143%	nt	nt
COc1cccc(NC(=O)C2CCC2)c1	14%	nt	nt	-14%	nt	nt
CCOC(=O)c1c(/N=C/c2cc([N+](=O)[O-])ccc2O)sc(C)c1C	9.3µM*	-9	-7%	?	nt	8
O=C(Nc1cc2c(cc1Br)OCCCO2)c1cccnc1	-12%	84*	2%	7%	25%	38*
CCOc1ccc2nc(N(Cc3ccccc3)C(=O)CCNC(C)=O)sc2c1	?	51*	nt	-28%	-11%	30*
Cc1ccc(-c2nn(-c3ccc(F)cc3)cc2C(=O)N(C)CC(=O)Nc2ccc(N3CCOCC3)cc2)cc1	?	nt	nt	-19%	nt	nt
Cc1ccc(S(=O)(=O)N2CCC(C(=O)Nc3ccc(S(=O)(=O)N4CCCC4)cc3)CC2)cc1C	?	nt	nt	12µM*	nt	nt
COc1ccc(-n2c(C)cc(/C=C(\C#N)C(=O)NCc3ccco3)c2C)cc1	?	51*	-23%	4.7µM*	6%	47*
Cc1ccccc1C(=O)O/N=C(\N)c1ccc([N+](=O)[O-])cc1	?	nt	-1%	-3%	-8%	32*
CCOC(=O)CC(=O)COc1nc2cc3c(nc2o1)CCCC3	4%	91*	10%	29%	21%	27*
N#Cc1cccc(-n2c(-c3ccccc3)nnc2-c2ccccc2)c1C#N	nt	24	-9%	5.2µM*	26%	19*
COc1ccc(COC2OC[C@]3(C)[C@H]4C5=C(CN3C(=O)OC(C)(C)C)[C@H](C)C(CO)C(CO)C5CC[C@@H]24)cc1 (some centres not stated)	nt	nt	-5%	nt	nt	nt
O=C(O)c1cccc(Sc2cc(Cl)ccc2C(=O)O)c1	?	nt	nt	21%	nt	nt
CS(=O)(=O)c1ccccc1C(=O)Nc1nc2ccccc2[nH]1	10%	14	?	0%	3%	13
O=C(Cn1nnc2ccccc21)N1CCCCC1	101%	13	nt	-5%	8%	10
Cc1ccc(Oc2ccc(NC(=O)c3ccco3)cc2)cc1	-2%	99*	-10%	0.93µM*	-219%	67*
Oc1c(C=C2N=c3ccccc3=N2)sc(=S)n1-c1ccc(F)cc1	?	13	7%	-26%	-8%	0
SMILES	Pf growth 96h	Shiga toxin inh	Giardia FBPA inh	Pf growth 48h	NS1 inh	CHX counter
CC(C)CCCC(C)C1CCC2C3CC(=O)[C@H]4CC(O)CC[C@]4(C)C3CC[C@@]12C (some centres not stated)	nt	nt	13%	nt	nt	nt
CCCCNC(=O)c1cc(-c2ccc3c(c2)OCO3)on1	-6%	57*	-5%	117%	-1%	38*
C[C@@H](C(=O)N1CCNCC1)n1cc(CCCN=C(N)N)nn1	79%	-14	-6%	37%	2%	-1
CCC(SC1=N/C(=C/c2ccccc2)C(=O)N1c1ccccc1)C(=O)Nc1cc(C)on1 (configuration not stated)	10%	-11	-8%	5.9µM*	-9%	-2
C[C@H](NC(N)=O)C(=O)Nc1ccc(N2CCOCC2)c(S(=O)(=O)Nc2ccc(Cl)cc2)c1	?	nt	nt	-19%	nt	nt
O=C(NCc1ccccn1)Nc1ccc(Cl)cc1Cl	?	66*	-2%	67%	-2%	37*
Cc1ccc(OCc2cc(C(=O)N3CCN(C4CCCC4)CC3)no2)cc1C	0%	53*	nt	-1%	5%	42*
CC(CC(=O)N(C)c1c(N)n(Cc2ccccc2)c(=O)[nH]c1=O)c1ccccc1 (configuration not stated)	-10%	nt	nt	-17%	nt	nt
COc1ccc(C(CC(=O)N2CCCC(C)C2)c2c(OC)cc(OC)c3ccc(=O)oc23)cc1 (configuration not stated)	?	-9	-5%	12µM*	0%	5
CS(=O)(=O)N1CCN(c2ccc(NC(=S)NC(=O)c3cccs3)cc2)CC1	-16%	17	15%	26%	4%	16*
COCC1CCN(C(=O)c2cc(COc3cc(C)c(Cl)c(C)c3)on2)C1 (configuration not stated)	?	45*	6%	12%	-4%	72*
O=C(COC(=O)c1ccc(-n2cnnn2)cc1)Nc1cc(Cl)ccc1F	7%	nt	nt	22%	nt	nt
O=C(COC(=O)c1ccc2c(c1)S(=O)(=O)N=C1CCCCCN12)NCc1cccs1	33%	11	7%	6%	2%	1
CCCC(=O)N=C1SC2CS(=O)(=O)CC2N1c1ccc(-c2nc3ccc(C)cc3s2)cc1 (configuration not stated)	94%	106*	1%	158%	15%	44*
CCCC(=O)N1CCN(c2nc3ccccc3s2)CC1	268%	42*	-2%	21%	-13%	42*
CCCC(=O)NC(NC(=S)Nc1ccc(N=Nc2ccccc2)cc1)C(Cl)(Cl)Cl (configuration not stated)	49%	39*	-7%	?	4%	35*
CC(CC(=O)N1CCN(S(=O)(=O)c2ccc(Cl)cc2)CC1)n1cncn1 (configuration not stated)	30%	-10	1%	-5%	-28%	-2
CCN(CC)c1ccc(NC(=S)NC(=O)c2cccs2)cc1	?	88*	-7%	?	-8%	46*
Cc1ccc2oc(C(=O)N(C)Cc3ccon3)c(C)c2c1	-17%	47*	nt	87%	-25%	54*
COc1cc(C(=O)Nc2ccc(O)cc2)ccc1OC(C)=O	nt	20	-1%	35%	-2%	14
O=S(=O)(NC1CCCC1)c1cccc(S(=O)(=O)N2CCC(n3nnc4ccccc43)CC2)c1	42%	19	?	10µM*	2%	-5
COC(=O)c1n[nH]c2ccccc12	nt	-12	0%	8%	-13%	-3
CCOC(=O)C1=C(N)OC2=C(C(=O)CCC2)C1c1sccc1C (configuration not stated)	1%	17	-10%	3%	-3%	1
Cc1csc(NC(=O)c2cc(C)on2)n1	422%	nt	nt	341%	nt	nt
Cc1sc(NC(=O)/C=C/C(=O)O)c(C(N)=O)c1-c1ccc(C(C)(C)C)cc1	167%	11	17%	8.3µM*	-47%	1

Source: PubChem (National Center for Advancing Translational Sciences (NCATS))
